This test concerns the target Fibroblast growth factor 10 (Homo sapiens) (UniProt O15520). The test is described as follows: compounds binding fibroblast growth factor 10 – biochemical, small-molecule microarray, 635 nm fluorescence, primary screen (AID 1102). As to conditions: FGF10 binding, fluorescence 635 nm, higher = more signal.
Chain of Fibroblast growth factor 10 (Homo sapiens) (O15520 whole entry, looked up): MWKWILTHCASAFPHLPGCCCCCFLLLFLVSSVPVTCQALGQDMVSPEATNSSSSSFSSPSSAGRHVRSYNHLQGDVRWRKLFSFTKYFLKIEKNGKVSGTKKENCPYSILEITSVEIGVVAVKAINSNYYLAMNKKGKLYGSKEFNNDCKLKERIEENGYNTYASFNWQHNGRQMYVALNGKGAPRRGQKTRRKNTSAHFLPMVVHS
Molecule `CC(C)(C)N1CC=CC23O[C@@H]4/C=C\CCCOC(=O)C4[C@H]2C(=O)N(CCCO)[C@@H]3C1=O` (stereo partly drawn) displayed a composite z-score of -0.795. Under `Cc1ccc(S[C@]2(C(=O)NCCCN(C)C)CC(=O)N(C3Cc4ccccc4C3)[C@@H]2c2ccc(CO)cc2I)cc1` stands -0.795; under `CCOc1cc(C(O)C2C=CC3C(=O)N(c4ccccc4)C(=O)C3N2Nc2ccccc2F)ccc1O` (stereo not drawn), 0.208. Consider `Cc1ccc(F)cc1S(=O)(=O)N[C@H]1CCN(Cc2ccc(OC(C)C)cc2)C1`, for which the composite z-score came to 0.44. For `COC(=O)C(CC#Cc1ccc2c(c1)[C@]1(C(=O)N2)[C@H](c2ccc(OCCO)cc2)N2[C@H](c3ccccc3)[C@H](c3ccccc3)OC(=O)[C@H]2[C@@H]1C(=O)N1CCCCCCC1)C(=O)OC` the value was 1.18; for `[N-]=[N+]=Nc1ccccc1C[C@]1(C(=O)N2CCOCC2)N=C(c2ccc(OCCCO)cc2)O[C@H]1c1ccccc1N=[N+]=[N-]`, 1.41.

For the molecule `O=C(NC1CC1)[C@@H]1c2ccccc2C(=O)N(Cc2ccc(OC(F)(F)F)cc2)[C@H]1c1ccc(CO)cc1`, the composite z-score turned out to be 0.567. With `CN(C)CCCC[C@@H]1NC(=O)[C@H]2C[C@@H](C(=O)O)[C@@H](c3ccc(O)cc3)N2C1=O`, the composite z-score is 1.55.

In the case of `CO[C@H]1O[C@H](CO)[C@@H](OC(=O)Nc2ccccc2)[C@H](OC(=O)Nc2ccccc2)[C@H]1OC(=O)Nc1ccccc1`, the composite z-score was found to be 1.48. Regarding `[N-]=[N+]=NCc1ccccc1[C@@H]1OC(c2ccc(OCCCO)cc2)=N[C@]1(Cc1ccccc1N=[N+]=[N-])C(=O)O`, the composite z-score came to 1.15. For `CC(C)=CCCC(C)=CC(O)C1C=CC2C(=O)NC(=O)C2N1Nc1ccc(Cl)cc1Cl` (stereo not drawn) the value was 0.499. For the molecule `CC(C)C(=C=CC[C@H](O)c1ccccc1OCCO)C[C@H](O)c1cc(Cl)cc(Cl)c1O`, the composite z-score is 1.11. For `COc1ccc(C(=O)Nc2ccc3c(c2)[C@@]2(O[C@H](CCO)[C@@H]([Si](C)(C)c4ccc(OC)cc4)[C@@H]2C)C(=O)N3Cc2ccccc2)cc1` the value was 0.517. Under `CC(C)(C)OC(=O)CC[C@@]1(C(=O)NCCN2CCOCC2)N=C(c2ccc(OCCCO)cc2)O[C@@H]1c1ccccc1CN=[N+]=[N-]` stands 0.08.

Turning to `CC(C)C(CO)N1C(=O)[C@@H]2C3C(=O)OCCC/C=C\[C@H]3OC23C=CCN(Cc2ccccc2)C(=O)[C@@H]13` (stereo partly drawn), the composite z-score is 0.0565. For `COC(=O)C(CC#Cc1ccc2c(c1)[C@]1(C(=O)N2)[C@H](C(=O)N2CCc3cc(OC)c(OC)cc3C2)[C@H]2C(=O)O[C@H](c3ccccc3)[C@H](c3ccccc3)N2[C@@H]1c1ccccc1OCCO)C(=O)OC` the value was 0.954.

Molecule `CC(C)=CCCC=C(C)C(O)C1C=CC2C(=O)N(c3ccccc3)C(=O)C2N1Nc1ccc(C#N)cc1` (stereo not drawn) returned a composite z-score of 0.569. For `C=CCC(OC(C)=O)[C@@H]1[C@@H](N(Cc2cccc3ccccc23)C(=O)Cc2ccc(OC)cc2)c2cc(OCCCO)ccc2N1C(=O)Cc1ccc2ccccc2c1` (stereo partly drawn) the value was -0.0821; for `CN1C(=O)C2C=CC(C(O)c3ccc(-c4ccccc4)s3)N(NC(=O)OC(C)(C)C)C2C1=O` (stereo not drawn), 0.171. Under `COC(=O)[C@@]1(Cc2ccccc2)N=C(c2ccc(OCCCO)cc2)O[C@H]1c1ccccc1CN=[N+]=[N-]` stands 0.722; under `COc1ccc([Si](C)(C)[C@H]2[C@H](CC(=O)N3Cc4ccccc4C[C@H]3CO)O[C@@]3(C(=O)N(C)c4ccccc43)[C@@H]2C)cc1`, 0.891. Under `C=CCC(OC(C)=O)[C@@H]1[C@@H](N(Cc2cc3ccccc3o2)C(=O)c2cccc3ccccc23)c2cc(OCCCO)ccc2N1C(=O)c1ccc2ccccc2n1` (stereo partly drawn) stands 0.169. In turn, `CCOC(=O)C[C@H]1[C@H](OC(=O)c2ccccc2-c2ccccc2)[C@@H](NC(=O)C2CCCCC2)c2cc(OCCCO)ccc2N1C(=O)c1ccc2ccccc2n1` had a composite z-score of 0.679.

Turning to `O=C1C2C=CC(C(O)C3CCCCC3)N(n3cnnc3)C2C(=O)N1Cc1ccccc1` (stereo not drawn), the composite z-score was 1.16. With `C=CCOC(=O)[C@@H]1[C@H]2C(=O)O[C@H](c3ccccc3)[C@H](c3ccccc3)N2[C@H](c2ccc(OCCOC(=O)[C@H]3C[C@H]4C(=O)N[C@@H](CCCCN(C)C)C(=O)N4[C@H]3c3ccc(O)cc3)cc2)[C@@]12C(=O)Nc1ccc(I)cc12`, the composite z-score turned out to be 0.88. Under `O=C1C[C@]2(c3ccc([N+](=O)[O-])cc3)C(=O)N(C3CC3)c3cc(CO)ccc3[C@H]2N1C1CCCCC1` stands -0.104; under `CN(C)CCCNC(=O)[C@@]1(Cc2ccccc2I)c2ccccc2C(=O)N(C2CCCCC2)[C@H]1c1ccc(CO)cc1`, 0.269.

As to `C=CCC(OC(C)=O)[C@@H]1[C@@H](N(Cc2cccc3ccccc23)C(=O)c2ccc(-c3ccccc3)cc2)c2cc(OCCCO)ccc2N1C(=O)Cc1ccc2ccccc2c1` (stereo partly drawn), the composite z-score was -0.179.

These data come from PubChem BioAssay.
